Assay results reported in PubChem BioAssay AID795 (NMMLSC, 2007).
Screen size: about 24,000 compounds; about 130 (0.54%) were called active. The full list was thinned out, with actives kept by preference. A number with no mark means an inactive call.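 The calls were made as follows: active = side scatter shift above 30%; inactive = the rest.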

Test: inducers of granularity increase in LNCaP cells – cell-based, flow cytometry side scatter, primary screen (AID 795);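 also: androgen-responsive LNCaP prostate cancer cells in charcoal-stripped serum medium; percent of cells past a gate set so DMSO wells show 10% shift; higher shift means more granular cells and more differentiation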
Settings: LNCaP differentiation, 4 d, at 10 µM, active compounds read high
With `Cn1c(=O)cc(OCCCC(=O)N2CCN(Cc3ccc4c(c3)OCO4)CC2)c2ccccc21` the side scatter shift was 12%. Work on `CC(NC(=O)c1ccc(Cl)cc1)C(=O)N1CCCCC1` (configuration not stated) yielded a side scatter shift of 5%. Work on `Cn1c(=O)c2c(nc(N3CCCCCC3)n2CC(=O)c2ccc(Br)cc2)n(C)c1=O` yielded a side scatter shift of 21%. Work on `COCCN(CC(=O)Nc1ccccc1C)S(=O)(=O)c1ccc(S(=O)(=O)N2CCCC2)cc1` yielded a side scatter shift of 3%. Work on `CCCC1CC(C)(C(=O)Cn2[nH]c(=O)ccc2=O)OC1=O` (configuration not stated) yielded a side scatter shift of 1%. Molecule `Cc1cc(C(=O)NCCCc2ccccc2)no1` has a side scatter shift of 4%. `COc1ccc(OC)c(CN2C(=O)CCC2(C)C(=O)NC2CCCCCC2)c1` (configuration not stated) gave a side scatter shift of 11%. In the case of `Cc1ccc(-c2nc(CS(=O)CC(=O)NC3CCCC3)c(C)o2)cc1` (configuration not stated), the side scatter shift is reported as 7%. Molecule `Cc1nc2ccc(NC(=O)N3CCC(c4ccccc4)C3)cc2nc1C` (configuration not stated) has a side scatter shift of 11%. With `COc1ccc(OC)c(N=Cc2c(O)[nH]c3ccccc23)c1` the side scatter shift was 48% (active). `CC12CN3CC(C)(CN(C1)C3c1ccc(Cl)cc1Cl)C2=O` (configuration not stated) gave a side scatter shift of 7%. Work on `COc1ccccc1-n1cnc2cc(NS(=O)(=O)c3ccccc3)ccc21` yielded a side scatter shift of 11%. Work on `CSCCC(NC(=O)C1CCC(C)CC1)C(=O)NCc1ccco1` (configuration not stated) yielded a side scatter shift of 3%. `O=C(CCn1c(=S)[nH]c2ccccc2c1=O)NCCCN1CCCC1=O` showed a side scatter shift of 6%. `CCOC(=O)N1CCC(Nc2c(NCCN3CCN(c4cccc(Cl)c4)CC3)c(=O)c2=O)CC1` showed a side scatter shift of 16%. For `COc1ccc(N=Cc2c(O)[nH]c3ccccc23)cc1OC`, the side scatter shift was 15%. For `Cc1noc(C)c1S(=O)(=O)N1CCCC(C(=O)Nc2nccs2)C1` (configuration not stated), the side scatter shift was 13%. Molecule `O=C(Nn1cnc2ccccc2c1=O)c1ccc(F)cc1Cl` has a side scatter shift of 9%. `CCCS(=O)(=O)N1CCN(C(=O)c2cccs2)CC1` gave a side scatter shift of 14%. Work on `Cn1c(=O)cc(OCCCC(=O)N2CCN(c3ccccn3)CC2)c2ccccc21` yielded a side scatter shift of 2%. `COc1cccc(C(=O)Nc2c3c(nn2-c2cccc(C)c2C)CS(=O)(=O)C3)c1OC` gave a side scatter shift of 8%. `CCCSc1nc2c(c(=O)[nH]c(=O)n2C)n1CCc1ccccc1` showed a side scatter shift of 9%. `O=C(CSC1=Nc2ccccc2C2=NC(c3ccccc3)C(=O)N12)NCC1CCCO1` (configuration not stated) gave a side scatter shift of 8%. For `CCN(CC)CCCNC(=O)c1cc(-c2cccc(Cl)c2)on1`, the side scatter shift was 33% (active). `O=C(NC(=O)c1ccc(Cl)c(Cl)c1)OC1CCS(=O)(=O)C1` (configuration not stated) gave a side scatter shift of 6%. Molecule `CC(C)Nc1nc(N(c2ccccc2)c2ccccc2)nc(-n2ccnc2)n1` has a side scatter shift of 10%. `COc1ccc2c(c1)CCc1c(C(=O)Nc3c(C)n(C)n(-c4ccccc4)c3=O)noc1-2` gave a side scatter shift of 1%. Work on `C/C(=C(\C#N)C(=O)NCCCN1CCOCC1)N(C)C` yielded a side scatter shift of 13%. `CC1CCCC(C)N1CCCNC(=O)c1cc2c(=O)n(C)c3ccccc3c2n1C` (configuration not stated) showed a side scatter shift of 9%. Work on `COc1ccc(NC(=O)C2CCCN(S(=O)(=O)c3cccc4cccnc34)C2)cc1` (configuration not stated) yielded a side scatter shift of 6%. Molecule `Nc1ccc(-n2nncc2-c2ccco2)cc1` has a side scatter shift of 2%. `Cc1ccc2nc3n(c(=O)c2c1)CCC3` showed a side scatter shift of 8%. With `Cc1nc2nc(SCC(=O)NCc3ccco3)nn2c(C)c1Cc1ccccc1` the side scatter shift was 4%. Work on `O=C1Nc2c(Br)cc(Br)cc2C1(O)N1CCOCC1` (configuration not stated) yielded a side scatter shift of 13%. `O=C1N=C(N2CCOCC2)CS1` gave a side scatter shift of 16%. `CCOC(=O)N1CCC(NC(=O)c2cnn3ccccc23)CC1` showed a side scatter shift of 2%. `CC1C=CCC2C(=O)N(c3cccc(C(=O)N4CCCCCC4)c3)C(=O)C12` (configuration not stated) gave a side scatter shift of 3%. `CC1=C(C(=O)OC2CCCCC2)C(c2cccnc2)n2ncnc2N1` (configuration not stated) showed a side scatter shift of 1%. Molecule `CCN(CC)C(=O)c1sc(NC(=O)c2ccco2)c(C#N)c1C` has a side scatter shift of 7%. Work on `Nc1c(C(=O)NCc2ccccc2)nnn1Cc1cccc(Cl)c1` yielded a side scatter shift of 24%. Molecule `Cc1cc(C)nc(NC2=NCC(=O)N2c2ccc(Cl)cc2)n1` has a side scatter shift of 5%. Work on `O=C(NCc1cccnc1)c1ccc(CS(=O)(=O)c2ccc(Br)cc2)o1` yielded a side scatter shift of 4%. Molecule `Cc1ccc(S(=O)(=O)N2CCCC2CO)cc1` (configuration not stated) has a side scatter shift of 16%. In the case of `CCOC(=O)N1CCC(NC(=O)C(C)n2c3ccccc3c3cnn(C)c(=O)c32)CC1` (configuration not stated), the side scatter shift is reported as 6%. `O=C(CN1C(=O)C2C3C=CC(C3)C2C1=O)NCC1COc2ccccc2O1` (configuration not stated) showed a side scatter shift of 9%. With `FC(F)Oc1ccccc1C1CC(c2ccc(Br)s2)Nc2ncnn21` (configuration not stated) the side scatter shift was 11%. `CCn1c(=O)cc(OCC(=O)NCCCN2CCN(c3cccc(Cl)c3)CC2)c2ccccc21` showed a side scatter shift of 27%. For `COc1cc(OC)cc(-c2nc3nc(C)c(CCC(=O)NCc4ccco4)c(C)n3n2)c1`, the side scatter shift was 5%. With `CCC(C)Sc1nnc(-c2c[nH]c3ccccc23)n1CCOC` (configuration not stated) the side scatter shift was 6%. Molecule `CC1(C)CN=C(N2CCN(c3ncnc4sc5c(c34)CCCC5)CC2)S1` has a side scatter shift of 4%. Molecule `Cc1ccnc(N2C(=O)c3ccccc3C2Nc2ccc3c(c2)OCCO3)c1` (configuration not stated) has a side scatter shift of 7%. Molecule `O=C1NC(c2ccncc2)Nc2sc3c(c21)CCCC3` (configuration not stated) has a side scatter shift of 3%. With `c1ccc(CCn2nnnc2CN2CCN(C3CCCC3)CC2)cc1` the side scatter shift was 14%. In the case of `C/C(N)=C(\C#N)C(=O)NCCc1ccccn1`, the side scatter shift is reported as 16%. Work on `CC1CCc2c(sc3c2C2=NS(=O)(=O)CCN2C=N3)C1` (configuration not stated) yielded a side scatter shift of 12%. Molecule `CC(C)C[C@H](NC(=O)Nc1cccc(C(F)(F)F)c1)C(=O)O` has a side scatter shift of 12%. Work on `O=C(CSc1nc2ncccc2[nH]1)Nc1ccc2c(c1)OCCO2` yielded a side scatter shift of 3%. In the case of `O=C(O)CCC(=O)Nc1ccc(N2CCOCC2)cc1`, the side scatter shift is reported as 6%. In the case of `O=C(NCCN1CCOCC1)c1ccc2c(c1)ncn2C1CCCC1`, the side scatter shift is reported as 8%. With `COc1ccc(-c2nc(CS(=O)CC(=O)N3CCc4ccccc4C3)c(C)o2)cc1` (configuration not stated) the side scatter shift was 11%. `CCn1c(=O)cc(SCC(=O)NCc2ccc3c(c2)OCO3)c2ccccc21` gave a side scatter shift of 20%. Work on `Cc1nc2ccccc2c2oc(C(=O)NCC3CCCO3)cc12` (configuration not stated) yielded a side scatter shift of 11%. With `Cc1c2cn[nH]c(=O)c2c(C)n1Cc1ccc(F)cc1` the side scatter shift was 2%. In the case of `CCOC(=O)CSc1nc2c(c(=O)n(C)c(=O)n2C)n1Cc1ccccc1F`, the side scatter shift is reported as 11%. `CN(Cc1ccccc1)C(=O)CCNC(=O)Cn1cnc2ccccc2c1=O` gave a side scatter shift of 6%. With `CCOC(=O)Cn1c(N)c(C(=O)OC)sc1=S` the side scatter shift was 0%. For `COc1cccc2cc(C(C)N(CCCN3CCOCC3)C(=O)Nc3ccc(Cl)cc3)oc12` (configuration not stated), the side scatter shift was 6%. In the case of `CC(=O)c1c(N)n(C)c(=O)n(C)c1=O`, the side scatter shift is reported as 0%. Work on `CCCOC(=O)c1[nH]c2c(c1C)C(=O)CC(c1cc(OC)c(OC)c(OC)c1)C2` (configuration not stated) yielded a side scatter shift of 11%. For `COc1ccc(CC(=O)Nc2ccc(-c3nnc(-c4ccc(C)cc4)o3)cc2)cc1`, the side scatter shift was 37% (active). With `O=C1CSC(c2cccc(F)c2)N1c1ccccc1F` (configuration not stated) the side scatter shift was 8%. `CCOc1ccc(NC(=O)N(CCC(C)C)C(C)c2ccco2)cc1` (configuration not stated) showed a side scatter shift of 7%. `COc1cc2[nH]c(=O)n(CCC(=O)NC3CCN(Cc4ccccc4)CC3)c(=O)c2cc1OC` gave a side scatter shift of 2%. `CC1=C(C(=O)Nc2ccccc2)C(c2cccs2)C(C#N)=C(SCC#N)N1` (configuration not stated) gave a side scatter shift of 4%. Molecule `CCOC(=O)C1CCCN(C(=O)Cn2ncc3c(=O)oc4ccc(C)cc4c32)C1` (configuration not stated) has a side scatter shift of 5%. `O=c1ccn(Cc2ccccc2Cl)cc1` gave a side scatter shift of 3%. `COc1ccc(CCNC(=O)CSc2nnc(CNC(=O)c3cccs3)o2)cc1OC` gave a side scatter shift of 10%. With `O=C(Nc1cccnc1)c1noc2c1CCCCC2` the side scatter shift was 12%. Work on `Cc1ccc(S(=O)(=O)n2nc(OC(=O)C(C)(C)C)cc2N)cc1` yielded a side scatter shift of 6%. `COc1ccccc1C(=O)N1CCNC(=O)C1CC(=O)Nc1ccc(Cl)cc1` (configuration not stated) gave a side scatter shift of 7%. `CCOc1ccccc1NC(=O)c1cc(S(=O)(=O)N2CCC3(CC2)OCCO3)ccc1F` showed a side scatter shift of 7%. Work on `COc1nc(Oc2ccc(=O)n(C)n2)nc(N(C)C)n1` yielded a side scatter shift of 10%. `CC1=NCCN1S(=O)(=O)c1ccc(Br)c(C)c1` gave a side scatter shift of 16%. `CC1Cc2nc(SCC(=O)Nc3ccccc3F)n(C)c(=O)c2S1` (configuration not stated) gave a side scatter shift of 7%. With `O=C(NC1CCCCC1)C1CCCN(S(=O)(=O)c2cccs2)C1` (configuration not stated) the side scatter shift was 4%. Molecule `CC(=O)N1CCc2cc(S(=O)(=O)Nc3ccccc3N3CCN(C)CC3)ccc21` has a side scatter shift of 15%. `Cc1nnc(C)n1/N=C/c1ccc(C(C)C)cc1` gave a side scatter shift of 18%. With `CCCCc1nccn1CCn1ccnc1CCCC` the side scatter shift was 7%. Work on `CCOC(=O)CNC(=O)CN1C(=O)CCSc2ccccc21` yielded a side scatter shift of 7%. With `CCCCn1c(=S)[nH]c2ncccc2c1=O` the side scatter shift was 3%. In the case of `CCCN1Cc2cccc(C(=O)NCc3ccccc3)c2C1=O`, the side scatter shift is reported as 9%. `COc1cccc(NS(=O)(=O)c2ccc3[nH]cc(C(=O)NCCCOC(C)C)c(=O)c3c2)c1` showed a side scatter shift of 11%. With `Cc1ccc(C(c2sc3nc(C)nn3c2O)N2CCN(c3ccccc3)CC2)cc1` (configuration not stated) the side scatter shift was 10%. With `COc1ccc(C2C3=C(OC(C)=O)c4ccccc4C3=Nc3c2c(=O)n(C)c(=O)n3C)cc1` (configuration not stated) the side scatter shift was 13%. With `Cc1cc(C)c(C)c(S(=O)(=O)Nc2ccc(O)cc2)c1C` the side scatter shift was 3%. Work on `CCOC(=O)N1CCN(C(=O)c2ccc(S(=O)(=O)c3ccc(C)cc3)c(NC(C)=O)c2)CC1` yielded a side scatter shift of 8%. In the case of `Cc1cccc(N2C(=O)SC(N(CC(=O)O)c3cccc(C)c3)C2=O)c1` (configuration not stated), the side scatter shift is reported as 5%.
